In ChEMBL document CHEMBL3433997, “St. Jude Leishmania screening dataset” (2016) one finds inhibition data, which are given here for 24 compounds.

The target in the experiment is Glucose transporter (Leishmania mexicana) (UniProt O61059). As to the kind of experiment: ST_JUDE_LEISH: Cytotoxicity at 2uM final concentration against transgenic Leishmania Mexicana promastigotes LmGT2 that are glucose transport deficient and complemented with the L. Mexicana glucose transporter 2. Activity is measured by DNA content using SYBR green in vitro. Format: functional.
As for `Cc1ccc(Cn2nc(N3CCNCC3)ccc2=O)cc1NC(=O)Nc1ccc(-c2ccccc2)cc1`, the inhibition was -1.04%. Regarding `Cc1ccccc1Nc1nc(NCCCO)c2ccccc2n1`, the inhibition was 8.48%. Take `Oc1ccc(CCNCc2ccc(OCc3ccccc3)c(OCc3ccccc3)c2)cc1`: the inhibition is 68.5%. For `CCCCOC(=O)c1ccc(NC(=O)Nc2ccc(Cn3ncc(N4CCCNCC4)c(Cl)c3=O)cc2)cc1`, the inhibition turned out to be 7.4%. In the case of `COc1ccc(Nc2nc(NCc3cccc(NS(C)(=O)=O)c3)cc(-c3ccc(OC)cc3)n2)cc1`, the inhibition amounted to 1.09%. In the case of `COc1cc2c(c(Cl)c1OC)CCN(Cc1ccccc1)CC2c1ccc(NC(=O)C(F)(F)F)cc1` (centres undefined), the inhibition was determined as 2.44%. For `Clc1ccc2c(NCCCCCCCCNc3ccnc4cc(Cl)ccc34)ccnc2c1`, the inhibition stood at 1.88%. Regarding `CC(C)Cc1cn(-c2nc(-c3nc4ccccc4[nH]3)cs2)c2ccncc12`, the inhibition was found to be 3.29%. In the case of `O=[N+]([O-])c1ccc(N2CCCN(C(=S)Nc3ccc(F)cc3Br)CC2)nc1`, the inhibition worked out at 1.29%. `Fc1cc(Cl)ccc1Nc1ccnc2cc(-c3scnc3CNCCN3CCOCC3)ccc12`: the inhibition worked out at 0.33%.

Take `COc1ccc(OCCCCON2C(=N)N=C(N)NC2(C)C)cc1`: the inhibition is 2.18%. `CN(C)S(=O)(=O)c1cc(-c2ccc3nccc(-c4cccc(S(N)(=O)=O)c4)c3c2)cnc1N`: the inhibition was 7.13%. As for `c1ccc(-c2cccc(-c3ccccn3)n2)nc1`, the inhibition was determined as 2.49%. Regarding `COc1ccc(NC(=O)CSc2nc(-c3ccccc3Cl)ns2)cc1`, the inhibition was -2.13%. Consider `CCCCCC(C)N/C(=N/c1ccccc1Br)Nc1ccc([N+](=O)[O-])cc1O` (centres undefined), for which the inhibition was 0.95%. `N#Cc1cc([N+](=O)[O-])ccc1-n1nc(-c2cccc(Cl)c2)n(CC2CCCO2)c1=S` (centres undefined): the inhibition is -4.52%. In the case of `Cc1cccc2nc(-c3cccc(-c4ccc(NC(=O)Cc5c[nH]cn5)cc4)c3)[nH]c12`, the inhibition is -0.58%.

As for `CN1CC[C@@H](Oc2cc(Nc3nc(-c4ccc(C#N)cc4)cs3)ccc2Cl)C1`, the inhibition was determined as 4.06%. `CCN(CC)c1ccc(C(c2ccc(N(CC)CC)cc2)c2cccc([N+](=O)[O-])c2)cc1`: the inhibition was 11.1%. Consider `COc1ccc2c(c1C1CCN(CCCCNC(=O)c3ccc(NC(=O)c4ccc(Cl)cc4)cc3)CC1)CCCC2`, for which the inhibition is -1.07%. With `Nc1nc(N)c2c(ccc3nn(C4CCCC4)cc32)n1`, the inhibition was 5.28%. For the compound `N#Cc1ccc(Cn2ccc3c4c(N)nc(N)nc4ccc32)cc1`, the inhibition was 77.7%. On to `O=c1nc(NCCCCCN2CCC(c3c[nH]c4ccccc34)CC2)[nH]cc1Cc1ccc(Cl)c(Cl)c1`, for which the inhibition was determined as 2.08%. Regarding `O=C1COc2cc(Cl)c(CNC3CCN(CCc4ccnc5c(F)cc(F)cc45)CC3)nc2N1`, the inhibition stood at 1.57%.

The term inhibition denotes the change of the read-out against control, counted positive when it falls.
